Assay results reported in PubChem BioAssay AID618 (Sanford-Burnham Center for Chemical Genomics, 2007).
The campaign covered roughly 87,000 compounds. About 540 (0.62%) were called active. How the calls were made is not given here. The entries come from a sample that favours actives as a whole. Entries that show only a call come without a potency. Potency and affinity values are given separately.

Assay: inhibitors of MT1-MMP promoter transcription, cell-based, luciferase reporter, luminescence (AID 618);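 further: actives suppress MT1-MMP promoter-driven transcription so potencies describe inhibitors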
Settings: MT1-MMP promoter luciferase reporter cells
With `Nc1ccc2oc(-c3cccc4ccccc34)nc2c1` the outcome was “inactive”.
For `COc1ccc(NC(=O)c2cnc3sccn3c2=O)cc1`, the outcome was “inactive”.
In the case of `CCOC(=O)c1ccc(CC(=O)c2oc3cc(O)ccc3c2C)o1`, the outcome is reported as “inactive”.
For `CC(=O)c1ccc(-c2nc3ccccc3n2C)o1`, the outcome was “inactive”.
In the case of `CCN(CC)c1ccc(NC(=O)c2cnc3ccccn3c2=O)c(C)c1`, the outcome is reported as “inactive”.
In the case of `O=C(CSc1ccccc1)Nc1ccncc1`, the outcome is reported as “inactive”.
In the case of `C=CC(O)(C#CCN(CC)CC)c1ccccc1` (stereo unspecified), the outcome is reported as “inactive”.
For `CC(C)OC(=O)CSc1nnc(-c2cccnc2)n1Cc1ccccc1`, the outcome was “inactive”.
In the case of `Cc1cc(C(=O)NCCN2CCN(c3cccc(Cl)c3)CC2)n(-c2ccccc2)n1`, the outcome is reported as “active”.
In the case of `Cc1cccnc1NC(=O)C1CCN(S(=O)(=O)c2cccs2)CC1`, the outcome is reported as “inactive”.
With `C=CCOc1cc(C)nc(-c2ccccc2O)n1` the outcome was “inactive”.
In the case of `Clc1ccc(-n2ncc3c(N4CCCC4)ncnc32)cc1`, the outcome is reported as “inactive”.
In the case of `Cc1ccnn1CC(=O)N/N=C/c1ccco1`, the outcome is reported as “inactive”.
In the case of `CS(=O)(=O)N(CC(=O)NCCSC1CCCCC1)c1ccc2c(c1)OCO2`, the outcome is reported as “inactive”.
For `CC1=CC(C)(C)N2C(=O)C3(C(C#N)=C(N)Oc4cc(O)ccc43)c3c(C)c(C)cc1c32` (stereo unspecified), the outcome was “inactive”.
For `Cc1cc2c(c(=O)n1C1CC1)C(c1cccc(Cl)c1)C(C#N)=C(N)O2` (stereo unspecified), the outcome was “inactive”.
In the case of `CC1CCN(S(=O)(=O)c2ccc3c(c2)C(=NO)c2cc(S(=O)(=O)N4CCC(C)CC4)ccc2-3)CC1`, the outcome is reported as “inactive”.
For `CCn1cc(C(=O)NCc2ccco2)c(=O)c2cc(S(=O)(=O)N3CC(C)CC(C)C3)ccc21` (stereo unspecified), the outcome was “inactive”.
For `CCOc1cc(-c2nnc(-c3ccco3)o2)cc(OCC)c1OCC`, the outcome was “inactive”.
For `COc1ccc(C2=NOC(C(=O)NCc3cccs3)C2)cc1` (stereo unspecified), the outcome was “inactive”.
In the case of `Cn1nnnc1Sc1ncnc2scc(-c3ccc(F)cc3)c12`, the outcome is reported as “inactive”.
For `O=C(Nc1ccncc1)C1COc2ccccc2O1` (stereo unspecified), the outcome was “inactive”.
In the case of `Cc1ccc2nc(-c3cccnc3)oc2c1`, the outcome is reported as “inactive”.
For `CCn1cc(C(=O)N2CCCC2)c(=O)c2cc(S(=O)(=O)N(C)C)ccc21`, the outcome was “inactive”.
For `Cc1ccc(C(=O)NCCCNCCCNC(=O)c2ccc(C)nc2)cn1`, the outcome was “inactive”.
For `CC1=CC(=C2C(=O)c3ccccc3C2=O)C=C(C)N1C`, the outcome was “inactive”.
For `Nc1nc(-c2nc3ccccc3[nH]2)cs1`, the outcome was “inactive”.
For `c1ccc(-c2cn3c(n2)CCC3)cc1`, the outcome was “inactive”.
In the case of `O=C(CCl)N(c1ccc(Cl)cc1)c1c[nH]c2ccccc12`, the outcome is reported as “active”.
With `O=C(NCCCn1ccnc1)c1noc2c1CCc1ccccc1-2` the outcome was “inactive”.
For `NS(=O)(=O)c1ccc(CNC(=O)C2CCCCC2)cc1`, the outcome was “inactive”.
In the case of `O=S(=O)(c1ccc2c(c1)C(=NO)c1cc(S(=O)(=O)N3CCCCC3)ccc1-2)N1CCCCC1`, the outcome is reported as “active”.
With `CCc1nnc(NC(=O)CSc2nccn2-c2cccc(C)c2C)s1` the outcome was “inactive”.
In the case of `COc1ccc(S(=O)(=O)N2CCN(c3ncnc4c(-c5ccccc5)nsc34)CC2)cc1`, the outcome is reported as “inactive”.
In the case of `Cc1ccc(S(=O)(=O)NCCC(=O)Nc2nnc(C)s2)cc1`, the outcome is reported as “inactive”.
With `NC(=O)c1ccccc1N/C=C/C(=O)c1ccc(Cl)cc1` the outcome was “inactive”.
For `CC(C)(C)C(=O)NC1CCN(S(C)(=O)=O)CC1`, the outcome was “inactive”.
In the case of `O=C(c1cc(-c2ccc(F)cc2)on1)N1CCCC1`, the outcome is reported as “inactive”.
In the case of `Cc1ccc(C(=O)Nc2cc(Cl)ccc2N2CCCCC2)s1`, the outcome is reported as “inactive”.
In the case of `CS(=O)(=O)Nc1ccccc1C(=O)Nc1ccccc1Cl`, the outcome is reported as “inactive”.
For `CCOC(=O)CON1C(=O)c2ccccc2C1=O`, the outcome was “inactive”.
In the case of `Nc1cc(=O)[nH]c(SCc2nc3ccccc3n2Cc2ccccc2)n1`, the outcome is reported as “inactive”.
For `CC1CCCCC1NC(=O)C1CCN(S(=O)(=O)N2CCC3(CC2)OCCO3)CC1` (stereo unspecified), the outcome was “inactive”.
In the case of `O=C(Nc1nnc(C(F)(F)F)s1)C1COc2ccccc2O1` (stereo unspecified), the outcome is reported as “inactive”.
With `Cc1cc2ccccc2c(=O)n1CC(=O)Nc1ccc2c(c1)OCCO2` the outcome was “inactive”.
With `COCCn1nnnc1CN1CCC(C)CC1` the outcome was “inactive”.
In the case of `CC(C)(/C=N/O)/[N+]([O-])=C/c1ccco1`, the outcome is reported as “inactive”.
With `CC(C)(C)C(=O)Nc1ccc2oc(-c3cc(F)c(F)cc3Cl)nc2c1` the outcome was “inactive”.
For `O=C(CCSCCc1ccccn1)Nc1ccc(Br)cn1`, the outcome was “inactive”.
In the case of `CC(=O)CSc1nnc(-c2ccc3c(c2)OCO3)o1`, the outcome is reported as “inactive”.
In the case of `c1ccc(-c2ccccn2)nc1`, the outcome is reported as “inactive”.
In the case of `CCC(C)(C)n1nnnc1C(c1ccc2ncccc2c1)N1CCN2CCCC2C1` (stereo unspecified), the outcome is reported as “inactive”.
For `CCc1nc(OCC(=O)c2ccccc2)c(C#N)c2c1COC(C)(C)C2`, the outcome was “inactive”.
With `COc1ccc(OC)c(NS(=O)(=O)c2ccc(N3CCCC3=O)cc2)c1` the outcome was “active”.
For `Cc1oc(-c2ccccc2)cc1C(N)=O`, the outcome was “inactive”.
With `COc1ccc(-c2nsc3c(N4CCN(C(=O)c5ccco5)CC4)ncnc23)cc1` the outcome was “inactive”.
With `CCc1ccc(OCc2ccc(C(=O)NCc3ccccn3)o2)cc1` the outcome was “inactive”.
With `CCOc1cc(N2CCOCC2)c(OCC)cc1NC(=O)CCS(=O)(=O)c1ccc(Cl)cc1` the outcome was “inactive”.
For `COc1ccc(C2=Nn3c(nnc3-c3ccccc3OC)SC2)cc1OC`, the outcome was “active”.
In the case of `COC(=O)c1ccc(Oc2cc(C)nc(-n3nc(C)cc3C)n2)cc1`, the outcome is reported as “active”.
With `Cc1cc(/C=c2/sc3nc4ccccc4n3c2=O)c(C)n1-c1ccccn1` the outcome was “active”.
In the case of `CC(C)Oc1ccccc1C1CC(=O)Nc2cc3c(cc21)OCO3` (stereo unspecified), the outcome is reported as “active”.
With `CCOC(=O)c1[nH]c(C)c(CN(Cc2ccco2)C(=O)C(F)(F)F)c1C` the outcome was “inactive”.
For `O=C1c2ccccc2C(=O)c2c1oc(C(F)(F)F)c2C(=O)c1ccccc1`, the outcome was “inactive”.
For `CN1CCN(/C=N/c2sc3c(c2C#N)CCCCC3)CC1`, the outcome was “inactive”.
For `CC1=C(C#N)C(c2cccnc2)C2=C(CC(c3ccc(Cl)cc3)CC2=O)N1` (stereo unspecified), the outcome was “inactive”.
For `Fc1ccc(-c2nnc(-c3ccc(Cl)cc3)o2)cc1`, the outcome was “inactive”.
With `OC(CCN1CCCC1)(c1ccccc1)C1CCCCC1` (stereo unspecified) the outcome was “inactive”.
With `Nc1ccc2oc(-c3ccccn3)nc2c1` the outcome was “inactive”.
For `COc1cccc(-c2noc(-c3cccnc3)n2)c1`, the outcome was “inactive”.
With `CCCC1=Nc2cc(C(=O)NCCCOC(C)C)ccc2Sc2ccccc21` the outcome was “inactive”.
In the case of `CCCNc1ncnc2c1cnn2-c1ccc(OC)cc1`, the outcome is reported as “inactive”.
With `O=C1[C@@H]2C(c3ccccc3Cl)=NO[C@@H]2C(=O)N1Cc1ccccc1` the outcome was “inactive”.
In the case of `CN(C)c1nc(N)nc(-c2cccnc2)n1`, the outcome is reported as “inactive”.
With `CCCCCCc1ccc(-c2ncc(N)cn2)cc1` the outcome was “active”.
With `Cc1ccc(-c2nnn(CCC(=O)NC(C)(C)C)n2)cc1` the outcome was “inactive”.
For `O=C1CCCC/C1=C/Nc1ccc2c(c1)OCO2`, the outcome was “inactive”.
In the case of `COc1ccc2[nH]c3nc(SCc4nnc(-c5ccc(C)cc5)o4)nnc3c2c1`, the outcome is reported as “inactive”.
In the case of `CCCCC(=O)Nc1ccc2oc(-c3ccncc3)nc2c1`, the outcome is reported as “inactive”.
For `CC(=O)c1c(C)nn(C(=O)N2CCOCC2)c1C`, the outcome was “inactive”.
With `COc1cc(-c2nc(-c3ccccn3)no2)cc(OC)c1OC` the outcome was “inactive”.
With `Cc1ccsc1C(=O)OCc1csc(-c2ccccc2)n1` the outcome was “active”.
With `Cc1cccc(NC(=O)c2cc3n(n2)C(C(F)(F)F)CC(c2ccc4c(c2)OCO4)N3)c1` (stereo unspecified) the outcome was “inactive”.
In the case of `CCOC(=O)COc1cccc2c(=O)n(CC(=O)NCc3ccc4c(c3)OCO4)ccc12`, the outcome is reported as “inactive”.
With `CCOC(=O)C(N)CSC1CC(=O)N(c2ccc(C(=O)OC)cc2)C1=O` (stereo unspecified) the outcome was “inactive”.
In the case of `O=C(Nc1ccc(NC(=O)c2ccco2)nc1)c1cccnc1`, the outcome is reported as “inactive”.
With `CCOc1ccccc1NC(=O)CN(c1ccc(C)cc1)S(=O)(=O)c1c(C)noc1C` the outcome was “inactive”.
In the case of `Cc1ccc2c(c1)C(N1CCCC1=O)CC(c1ccco1)N2` (stereo unspecified), the outcome is reported as “active”.
With `COC(=O)c1ccccc1NC(=O)CSc1nnc(-c2ccc(C)cc2)o1` the outcome was “inactive”.
With `Cc1nc2sc(C(c3cccs3)N3CCN(c4cccc(Cl)c4)CC3)c(O)n2n1` (stereo unspecified) the outcome was “inactive”.
In the case of `O=C1c2ccccc2C(=O)N1CCOCCN1C(=O)c2ccccc2C1=O`, the outcome is reported as “inactive”.
In the case of `Cc1ccc(C(=O)Nc2ccccc2OC(F)F)cc1`, the outcome is reported as “inactive”.
For `Cc1ccc(C(=O)NNC(=O)Cc2ccccc2)cc1`, the outcome was “inactive”.
For `Cc1c(C(=O)NCc2ccoc2)oc2ccc3c(c12)C(=O)CC(C)(C)O3`, the outcome was “inactive”.
For `CC1CCCc2sc3nc(N4CCN(CCO)CC4)n4ncnc4c3c21` (stereo unspecified), the outcome was “inactive”.
For `c1ccc2sc(N3CCOCC3)nc2c1`, the outcome was “inactive”.
In the case of `O=c1[nH]nc(Cc2ccc(Cl)cc2)c2ccccc12`, the outcome is reported as “inactive”.
For `Cc1cc(C)cc(C(=O)N2CC(=O)Nc3ccccc32)c1`, the outcome was “active”.
In the case of `CCC1=Nc2cc(C(=O)NCCCOC)ccc2Sc2ccccc21`, the outcome is reported as “active”.
With `CCOC(=O)c1ccc2nc3c(cc2c1)CCS3` the outcome was “inactive”.
For `CCOc1ccc(C2c3c(oc4ccccc4c3=O)C(=O)N2CCCN2CCOCC2)cc1OCC` (stereo unspecified), the outcome was “inactive”.
For `COc1ccc(C(=O)/C=C/Nc2cccc(C)n2)cc1OC`, the outcome was “inactive”.
For `O=C(O)c1cccc(-c2nnn(Cc3ccccc3)n2)c1`, the outcome was “inactive”.
With `Cc1cc(N2CCC(C)CC2)n2ncc(-c3ccccc3)c2n1` the outcome was “inactive”.
With `CC(C)(C)C(=O)/C(=C\c1ccc([N+](=O)[O-])cc1)n1cncn1` the outcome was “active”.
For `COc1ccc(CNC(=O)[C@H](C)[C@H]2C[C@]2(C)[C@H](NC(=O)OCc2ccccc2)c2ccccc2)cc1OC`, the outcome was “inactive”.
In the case of `O=C(O)c1ccccc1C(=O)N1CCN(c2cccc(Cl)c2)CC1`, the outcome is reported as “inactive”.
With `CCOc1c(S(=O)(=O)N2CCCC2)ccc(Cl)c1Cl` the outcome was “inactive”.
With `CCOC(=O)C1=NN(c2ccc(OC)cc2)C(c2ccccc2)CC1=O` (stereo unspecified) the outcome was “inactive”.
In the case of `COc1cccc(C(=O)Cn2c(NCCO)nc3ccccc32)c1`, the outcome is reported as “inactive”.
In the case of `O=C(NCc1ccccc1)C(c1cccnc1)N(Cc1ccco1)C(=O)c1ccccn1` (stereo unspecified), the outcome is reported as “inactive”.
In the case of `Cc1cc(Cl)cc(C)c1OCCCCN1CCOCC1`, the outcome is reported as “inactive”.
For `COCCn1c(C)cc(C2=NNC(=Nc3ccc(OC)cc3)SC2)c1C`, the outcome was “inactive”.
With `CCOc1cc(-c2noc(N)c2C(=O)OC)cc(OCC)c1OCC` the outcome was “inactive”.
For `CCCc1cc2c(n1CCc1ccc(Cl)cc1)C(C)C1CN(C(=O)c3ccccc3)C(C)(C(=O)OC)C21` (stereo unspecified), the outcome was “inactive”.
For `CN(CC(=O)N1CC(=O)N(CCc2ccccc2)C(=O)C1)S(=O)(=O)c1cccc2nsnc12`, the outcome was “inactive”.
